An excerpt weighted towards active compounds, which were near 7.9% of everything screened.
KB-3-1 tox – KB-3-1 parental cell cytotoxicity; actives 1.4% (n = 400,000); Potency, µM (titrated, usually from 46.1 µM), hits mostly cytotoxic; KB-3-1 viability, CellTiter-Glo ATP luminescence, 72 h; note: % is set by controls: 0 for no effect and ±100 for the full control effect; nearly all actives have a fitted effect of over 60% in size
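Cytotoxicity measured as CellTiter-Glo luminescence after 72 h at 37 C. Compound titrations were pinned onto drug-naive KB-3-1 parental adenocarcinoma cells grown in DMEM with 10% FBS, and normalized data fitted to concentration-response curves.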
SW480 rerep – induces DNA re-replication in SW480 colon adenocarcinoma cells; actives 1.8% (n = 340,000); SW480 DNA re-replication, Hoechst DNA content imaging, 48 h; Potency, µM (top dose mostly 46.1 µM), without a hit: at the highest dose re-replication activation, usual class: activators; note: % of control where 0% means no effect; nearly all actives have a fitted effect of over 55% in size
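Quantitative HTS format with DMSO vehicle controls; 48 hr drug incubation at 37 C, then 40 min Hoechst staining and scanning imager measurement at 405 nm excitation.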
MCF10A rerep – DNA re-replication induction in MCF 10a cells; Potency, µM (top dose mostly 46.1 µM), for the others: at the top dose activity, positive = re-replication, usual class: activators; MCF 10A DNA re-replication, Hoechst nuclear intensity, 48 h; AID 624296; actives 2.9% (n = 350,000); note: % of control where 0% means no effect; nearly all actives have a fitted effect of over 50% in size
KB-V1 MDR tox – KB-V1 MDR subline cytotoxicity | KB-V1 MDR cells viability, CellTiter-Glo, 72 h | Potency, µM (highest dose often 46.1 µM), most hits filed as cytotoxic | actives 3.4% (n = 400,000) | AID 1347076; note: % is set by controls: 0 for no effect and ±100 for the full control effect; nearly all actives have a fitted effect of over 60% in size
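qHTS viability screen in drug-selected KB-V1 MDR cells: 72 h compound treatment at 37 degrees C, ATP luminescence end point.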
HT1080NT lethal – kills 2HG-producing HT-1080-NT fibrosarcoma cells; Potency, µM (titrated, usually from 46.1 µM), for inactives: top-dose activity, negative = less viability, hits mostly cytotoxic; actives 1.6% (n = 360,000); AID 686970; HT-1080-NT fibrosarcoma viability, CellTiter-Glo ATP luminescence, 48 h;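 note: NT is the 2HG producing partner of a matched IDH1 knockdown line; 0% = DMSO-treated cells and -100% = media-only wells without cells; nearly all actives have a fitted effect of over 55% in size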
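Viability of the 2HG-overproducing fibrosarcoma line after 48 hours of compound exposure at 37 degrees C was determined by luminescence with CellTiter-Glo, and concentration-effect curves were then fitted and categorized.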
HT1080 IDH1KD tx – HT-1080 IDH1 knockdown cell toxicity (counter line); HT-1080 IDH1 knockdown viability, ATP luminescence, 48 h; Potency, µM (titrated, usually from 46.1 µM), inactives show at the highest dose activity, negative = toxicity, usual class: cytotoxic; actives 2% (n = 360,000);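 note: 0% = DMSO wells and -100% = cell-free medium wells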
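Cytotoxicity counter-line: IDH1KD HT-1080, 48 h, CellTiter-Glo. Curves classed by r2, magnitude and activity.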
Numbers without * were called inactive; i = inactive; ? = inconclusive; . = no result shown; [ ] = remark or other dose. Calls come from the whole dose curve; as a rule, active = well fitted curve in the direction sought with a large enough effect; inconclusive = small, poorly fitted or top-dose-only effect, or another doubt; inactive = no such curve, though single readings can be large; an effect the other way counts as inactive or inconclusive. Potency is the fitted concentration of half-maximal effect.

SMILES | KB-3-1 tox | SW480 rerep | MCF10A rerep | KB-V1 MDR tox | HT1080NT lethal | HT1080 IDH1KD tx
O=C(CSCc1ccc([N+](=O)[O-])cc1)NC1CC1 | i | -4% | 6% | i | 9% | 18%
O=C(CSc1ncccn1)Nc1ncc(C(F)(F)F)cc1Cl | i | -61% | 2.1µM* | i | -1% | -3%
CCN(CC)CCOc1ccc(-c2nc3cc(Cl)ccc3s2)cc1 | . | 19µM* | 24µM* | . | . | .
Cc1sc2ncnc(N3CCC(C(=O)N(C)CC(=O)Nc4ccc(Cl)c(C(F)(F)F)c4)CC3)c2c1C | 21µM* | -423% | ? | i | ? | 16µM*
COc1nc(Nc2cccc(C)c2)nc(N2CCCCC2)n1 | i | 5% | ? | ? | 3% | 18%
Cc1nc(N)sc1C(=O)N1N=N1 | i | ? | 21% | i | 20% | 16%
COC(=O)C1=C/C=C\CN(C(c2ccccc2)c2ccccc2)/C=C\1C(=O)OC | ? | . | . | ? | -9% | -6%
CCN1CCN(c2csc3ccc(Br)cc3c2=O)CC1 | i | . | . | ? | . | .
Cc1ccc(S(=O)(=O)Cc2sc3ccccc3[n+]2C)cc1 | i | -3% | 24% | 21µM* | 10% | -1%
COc1cc2cc(CCOC(=O)c3ccco3)oc(=O)c2cc1OC | i | -1% | 4% | i | -3% | 3%
Cc1ccc(-n2c(-c3ccc(Br)cc3)c[n+]3c2CCc2ccc4cccnc4c2-3)cc1 | 2.6µM* | 15% | ? | ? | ? | 4µM*
Cc1ccccc1CN1[C@H]2CCCC[C@@H]2OCCS1(=O)=O | i | . | . | ? | . | .
O=C1N=C(N2CCN(c3ccccc3)CC2)SC1Cc1ccccc1 (stereo unspecified) | i | -3% | -7% | 16µM* | -1% | -4%
CCCNC(=O)c1ccccc1NC(=O)c1ccc2c(c1)NC(=O)C(C)S2 (stereo unspecified) | ? | ? | ? | ? | -30% | 9.2µM*
O=C(NCCCN1CCCC1)c1ccc2c(Cl)c3c(nc2c1)CCCC3 | i | -8% | 12% | ? | 18µM* | 23µM*
O=C(CSc1ccc2c(c1)OCCO2)NCCN1C(=O)CSC1=O | i | -4% | 0% | ? | 0% | 1%
Cc1ccccc1CN(c1ccc(C(=O)NCCC2=CCCCC2)cc1)S(C)(=O)=O | ? | 4% | 1% | 13µM* | -4% | -11%
COc1ccc(OC)c(CN2C(=O)CSCC2(C)C(=O)NCc2ccccc2)c1 (stereo unspecified) | i | . | . | i | 6% | -8%
COc1ccc(S(=O)(=O)N2CCN(c3cc(-c4ccccc4)nc4ncnn34)CC2)cc1 | ? | -3% | -3% | 23µM* | -7% | ?
CCOc1ccc(CCNC(=O)c2cc3c(-c4ccc(OC)c(OC)c4)nn(C)c3s2)cc1OCC | i | . | . | 23µM* | . | .
O=C1CCCC2=C1C(c1cccc(O)c1)C1=C(N2)c2ccccc2C1=O (stereo unspecified) | i | -43%[1.84 µM] | -24% | i | 3% | -8%
Oc1c(N=Nc2ccccn2)ccc2ccccc12 | 1.2µM* | ? | 13µM* | ? | ? | 2.3µM*
COc1cc(NC(=O)Nc2nc(C(N)Cc3ccc(C(F)(F)F)cc3)cs2)cc(OC)c1OC (stereo unspecified) | ? | . | . | i | 21µM* | 18µM*
CCCC(=O)Nc1cccc(NC(=O)c2ccc3c(c2)OCCO3)c1 | i | ? | ? | i | 8% | -5%
Cc1ccc(N(C(=O)c2csnn2)C(C(=O)NC2CCCCC2)c2cccnc2)cc1 (stereo unspecified) | ? | -10% | 6% | i | 3% | -8%
SMILES | KB-3-1 tox | SW480 rerep | MCF10A rerep | KB-V1 MDR tox | HT1080NT lethal | HT1080 IDH1KD tx
C[C@@H]1CN([C@@H](C)CO)S(=O)(=O)c2ccc(Br)cc2O[C@H]1CN(C)Cc1ccccn1 | i | . | . | i | -9% | -8%
COc1ccc(S(=O)(=O)n2nc(C)c(S(=O)(=O)N3CCCCCC3)c2C)cc1C | i | . | . | ? | . | .
COc1ccc(C)cc1NC(=O)c1nnn(Cc2cccc(Br)c2)c1N | ? | . | . | i | . | .
CC(=O)c1ccc(N2CCN(C(=O)COc3ccc4c(c3)CCC4)CC2)cc1 | i | -6% | -31% | i | -1% | 3%
CC(CNC(=O)c1cccnc1)NC(=O)c1cccnc1 (stereo unspecified) | . | 0% | -1% | . | . | .
NCCCN(Cc1ccc(Cl)c(Cl)c1)c1ccc(Br)cn1 | . | . | . | . | ? | 11µM*
COC(=O)c1c(C)oc2ccc(N(C(=O)c3ccncc3)S(=O)(=O)c3ccc(Br)cc3)cc12 | i | . | . | i | . | .
COc1ccc(OCCCC(=O)Nc2cccc([N+](=O)[O-])c2)cc1 | i | ? | 28% | ? | 0% | 4%
Cc1ccccc1N=C1NC(=O)/C(=C/c2cccn2C)S1 | ? | ? | ? | 7.3µM* | -29% | -27%
COc1ccc(OC)c(S(=O)(=O)NCC(c2cccs2)N2CCc3ccccc3C2)c1 (stereo unspecified) | i | -1% | 10% | ? | -11% | -12%
O=C(c1cccc(S(=O)(=O)N2CCCc3ccccc32)c1)N1CCN(c2ccccc2)CC1 | ? | 22% | ? | i | 1% | ?
COc1ccc(CSc2ccc(-c3nc4ccccn4c3NCc3ccccc3)cc2OC)cc1 | ? | ? | 23µM* | ? | -25% | -2%
CCCOc1cccc(C2C(C(=O)c3ccc(C)o3)=C(O)C(=O)N2c2nc(C)c(C(C)=O)s2)c1 (stereo unspecified) | i | ? | 23µM* | ? | 4% | -1%
CC(=O)c1ccc2c(c1)C1C=CCC1C(c1cc3c(cc1Br)OCO3)N2 (stereo unspecified) | 5.8µM* | 12µM* | 4.1µM* | 6.5µM* | 5.8µM* | 3.7µM*

Bioassay records (PubChem)
